Here are results for 40 compounds from PubChem BioAssay (NCI).

Each structure is given as a SMILES string. Compounds without any hit were thinned out: in the full panel of roughly 83,000, 20% have a hit.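 Values shown are percent growth following 48 h exposure of cells in 96-well plates to a single concentration of compound; below 10 was considered active.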 Unmarked numbers belong to inactive results. Activity calls are given as the source filed them.

The experiment concerns HL-60(TB) leukemia. The experiment can be described thus: NCI-60 one-dose screen, 48 h (100 = growth as untreated, 0 = no growth, -100 = all killed). The following applies: 10 µM unless noted.
With `CN(C)CC1CCCCCC(CN(C)C)C1=O` (stereo not given), the growth is 26%.

`COc1ccc(C2[C@@H](Cl)C(=O)N2c2cc(OC)c(OC)c(OC)c2)cc1Cl` (stereo not given in full): the growth is -30.3% (active).

For the compound `CC(/C=N/N1C(=O)c2ccccc2C1=O)c1ccccc1` (stereo not given), the growth was 108%.

In the case of `COc1cc([C@@H]2c3cc4c(cc3[C@H](O)[C@H]3COC(=O)[C@H]23)OCO4)cc(OC)c1OC`, the growth was -50.2% (active). Under `CC(=O)c1cc2c(N)c(C(=O)Nc3cccc4c3OCCO4)sc2nc1C` stands 86.8%; under `CC1=C2[C@@H](CC1)[C@]1(C)O[C@@](C(C)C)(C[C@H]1OC(=O)CO)[C@H]2OC(=O)C1CC1c1ccccc1` (stereo not given in full), 89.8%; under `O=C1CCC23OC(C(O)c4ccccc4N12)C1C(Br)=NOC13` (stereo not given), 96%. As for `NC(=O)Nc1cc(-c2cccc(F)c2)sc1C(=O)N[C@H]1CCCNC1`, the figure is -29.9% (active); as for `CC(C)CCc1nc2ccc(NCc3ccc(OCCN4CCC(C)CC4)cc3)cc2[nH]1`, 84.8%. For the compound `CC/C=C\CCC/C=C1/C(=O)C=C[C@@H]1C/C=C\CCCC(=O)OC`, the growth is -9.11% (active). As for `CC/C=C\C[C@@H](O)C/C=C1/C(=O)C=C[C@H]1C/C=C\CCCC(=O)OC`, the growth is -15.6% (active). In the case of `CC[C@H](CC[C@@H](C)[C@H]1CC[C@H]2[C@@H]3CC[C@@H]4CC(=O)/C(=C\c5ccncc5)C[C@]4(C)[C@H]3CC[C@]12C)C(C)C`, the growth is 83.1%.

As to `C=CCn1c(SCC(=O)Nc2ccc(C(=O)/C=C/c3cc(OC)c(OC)c(OC)c3)cc2)nnc1-c1ccc(Cl)cc1`, the growth was 12.3%. Under `Cn1cc(-c2ccc3c(Nc4cccc(NC(=O)Nc5cccc(F)c5)c4)ncnc3c2)cn1` stands 74.1%. Under `CCOC(=O)c1cn2ncnc(Oc3ccc(NC(=O)NCCN(CC)CC)c(Cl)c3)c2c1C` stands 100%. As for `N#CCc1cccc2ccccc12`, the growth was 90.6%. Under `CC1=C[C@H]2c3c(c(O)c(O)c4oc5ccccc5c(=O)c34)[C@H](c3cc(O)c(O)c4oc5ccccc5c(=O)c34)[C@H]2C(C)(C)C1` stands -23% (active); under `O=C(N/N=C/c1c[nH]c2ccccc12)c1cc(-c2ccccc2)on1`, 73.4%; under `CCCCN1C(=O)/C(=c2\sc3n(c2=O)NC2C(N=3)N(CC)C(=O)N2CC)c2ccccc21` (stereo not given), 21.3%. As for `Cc1ccc(C)c(COc2cc(NC(=O)c3ccc4c(c3)OCO4)ccc2N(C)S(C)(=O)=O)c1`, the figure is -5.51% (active); as for `Nc1nc(N)c(N=Nc2c(Br)cc(S(N)(=O)=O)cc2Br)c(N)n1`, 105%. For `CC(=O)n1c(/C(C#N)=C/c2ccc(N(C)C)cc2)cc2ccccc21`, the growth was 10.5%.

On to `COc1ccc(C2CC(c3cc(OC)c(OC)c(OC)c3)=NN2c2ccc(S(N)(=O)=O)cc2)cc1` (stereo not given), for which the growth was 2.23% (active).

Take `Clc1ccc(OCc2nc(-c3ccccc3)n[nH]2)c(Cl)c1`: the growth was 94.9%. As for `CN1CCN(C(=O)c2c3c(n4ccccc24)C(=O)c2ncccc2C3=O)CC1`, the figure is 53.4%; as for `COC1/C=C\OC2(C)Oc3c(C)c(O)c4c(O)c(c(CN(C)CCO)c(O)c4c3C2=O)NC(=O)/C(C)=C\C=C/C(C)C(O)C(C)C(O)C(C)C(OC(C)=O)C1C` (stereo not given), 114%. As for `O=C(O)c1ccc(NC(=O)c2cccc(Nc3ccnc(C(F)(F)F)c3)c2)cc1`, the figure is 94.1%; as for `COc1ccc(C(=O)/C=C/c2cccc(Nc3ccnc4cc(Cl)ccc34)c2)cc1`, 51.7%; as for `S=c1ssnc1-c1cc2ccccc2o1`, 78%. Under `Cc1ccc2nc3c(cc2c1)CSc1nnc(-c2ccc[nH]c2=S)n1N3` stands 102%; under `Cc1cc2c(C#N)n3c(c2cc1C)C(=O)C(c1ccccc1)Oc1ccccc1-3` (stereo not given), 36.3%. Turning to `COc1ccc(Nc2nc(N)nc3c2CCN(Cc2ccc(OC)cc2OC)C3=O)cc1`, the growth was 59.1%.

On to `O=C1OC(Oc2ccc(Br)cc2)(c2ccccc2)c2ccccc21` (stereo not given), for which the growth was 120%. Consider `COc1ccc(-c2cnoc2-c2ccc(OC)cc2O)cc1`, for which the growth was 26.4%. `CCCCCCCCCCC(C[N+](C)(C)C/C=C/c1ccccc1)C(O)c1ccccc1` (stereo not given): the growth was -48.9% (active).

With `C=C(C)[C@@H]1CC[C@]2(COC(=O)c3ccccc3C(=O)O)CC[C@]3(C)[C@H](CC[C@@H]4[C@@]5(C)CC[C@H](OC(=O)c6ccccc6C(=O)O)C(C)(C)[C@@H]5CC[C@]43C)[C@@H]12`, the growth is 37.8% [100 µM].

`Cc1cccnc1NC1OC(=O)c2ccccc21` (stereo not given): the growth was 100%. Under `N[C@@H](Cc1ccccc1)[C@@H](O)C(=O)NCc1ccc(F)cc1` stands 101%; under `O=C(/C=C(\Nc1ccccc1)c1ccccc1)c1cn(-c2ccc([N+](=O)[O-])cc2)nn1`, 114%.

Take `O=[N+]([O-])c1ccc2[nH]c(=S)n(/C=C(/c3ccc(Cl)cc3Cl)S(=O)(=O)Cc3ccc(Cl)cc3Cl)c2c1`: the growth is 101%.
